Screening results (PubChem BioAssay)
SARS PLP yeast: qHTS of Yeast-based Assay for SARS-CoV PLP; S. cerevisiae expressing SARS-CoV PLpro, growth rescue; Potency, µM (series often up to 32.9 µM), inactives show at the top dose activity, positive = growth rescue, most hits filed as activators; hit rate 0.19% among 330,000; AID 485353, 2010; calls by dose curve; also: potency is read from the fitted curve at half-maximal effect; 0% is about no effect; nearly all actives have a fitted effect of over 55% in size
LmPK inh: qHTS Assay for Inhibitors of Leishmania Mexicana Pyruvate Kinase (LmPK) | purified LmPK, Kinase-Glo ATP luminescence, 1 h | hit rate 0.37% among 290,000 | Potency, µM (doses to about 57.5 µM), without a hit: top-dose activity change, negative = inhibition, hits mostly inhibitors | AID 1721, 2009 | Q27686; also: potency is read from the fitted curve at half-maximal effect; % is scaled to controls: 0 for no effect and ±100 for the full control effect
Target sequence (Q27686 whole entry, looked up): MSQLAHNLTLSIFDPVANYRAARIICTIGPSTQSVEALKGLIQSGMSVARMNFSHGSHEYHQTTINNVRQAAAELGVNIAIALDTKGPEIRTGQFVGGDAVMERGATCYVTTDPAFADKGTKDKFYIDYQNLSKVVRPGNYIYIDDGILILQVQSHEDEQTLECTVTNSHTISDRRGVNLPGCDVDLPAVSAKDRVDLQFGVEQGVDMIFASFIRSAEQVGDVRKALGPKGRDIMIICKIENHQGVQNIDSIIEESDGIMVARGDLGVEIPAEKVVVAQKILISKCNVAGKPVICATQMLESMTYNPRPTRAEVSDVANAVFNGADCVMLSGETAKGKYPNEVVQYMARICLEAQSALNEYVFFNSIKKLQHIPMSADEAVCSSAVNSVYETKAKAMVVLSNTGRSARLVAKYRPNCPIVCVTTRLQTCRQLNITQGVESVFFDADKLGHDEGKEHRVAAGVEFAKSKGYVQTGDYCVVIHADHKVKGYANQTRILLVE
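Screened at intermediate enzyme activity to detect both inhibitors and activators: LmPK at 0.1 nM, with a 0.5 nM enzyme column as activation reference. PEP 0.5 mM, ADP 0.1 mM; ATP detected by luminescence after 1 h.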
NS1 function inh: qHTS Assay for Inhibitors of Influenza NS1 Protein Function; Potency, µM (highest dose often 46.1 µM), for the others: top-dose activity, positive = more growth; hit rate 0.4% among 270,000; calls by dose curve; also: potency is read from the fitted curve at half-maximal effect; actives are rising curves; nearly all actives have a fitted effect of over 50% in size
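Growth recovery, yeast-based: influenza A NS1 expressed in S. cerevisiae causes slow growth, and suppressors are detected by OD600. The parent strain without NS1 is used as positive control.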
Shiga inhibitor: A qHTS for Small Molecule Inhibitors of Shiga Toxin. Vero cells, Shiga toxin protein synthesis inhibition reporter. inhibition, % at 38.7 µM. hit rate 9.2% among 290,000; in the data active = inhibition mostly above about 28%, no sharp cut-off; inactive = mostly below about 43%; also: 0% is about no effect
TbPYK inhibitor: qHTS of Trypanosoma Brucei Inhibitors | TbPYK enzyme, Kinase-Glo Plus ATP luminescence, 45 min | pyruvate kinase (Trypanosoma brucei), Q57TT1 | hit rate 0.12% among 410,000 | Potency, µM (doses to about 76.8 µM), without a hit: at the top dose activity, negative = inhibition, hits mostly inhibitors; also: potency is read from the fitted curve at half-maximal effect; % is scaled to controls: 0 for no effect and ±100 for the full control effect; nearly all actives have a fitted effect of over 50% in size
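ADP (130 uM final) triggers the TbPYK reaction after compound addition; incubation is 45 min at room temperature. Kinase-Glo Plus is then added and luminescence imaged. Normalized data are fitted to concentration-effect curves.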
Cycloheximide cs: Cycloheximide Counterscreen for Small Molecule Inhibitors of Shiga Toxin; cell reporter, cycloheximide protein synthesis inhibition counterscreen; max response, %; hit rate 12% among 300,000; AID 2314, 2010; in the data active = max response mostly above about 13%, no sharp cut-off; inactive = mostly below about 14%; also: read at 38.3 µM for the half of the compounds with a filed dose; 0% is about no effect
Numbers without * were called inactive; ? = inconclusive; / = no result shown; [ ] = another dose, or the depositor's remark. This is one part of a sample in which hits are shown more often than they occur. Unless noted, calls follow the shape of the dose curve; as a rule, active = well fitted curve in the direction sought with a large enough effect; inconclusive = small, poorly fitted or top-dose-only effect, or another doubt; inactive = no such curve, though single readings can be large; an effect the other way counts as inactive or inconclusive.

SMILES	SARS PLP yeast	LmPK inh	NS1 function inh	Shiga inhibitor	TbPYK inhibitor	Cycloheximide cs
COc1cccc(Nc2cc(C)c3ccccc3n2)c1	0.9%	-0.1%	-10.6%	66.2*	4.4%	24.8*
Cc1ccc(NCN2C(=O)c3ccccc3C2=O)cc1Cl	/	/	/	/	3.1%	/
CN(C)c1ccc(C(=S)Nc2ccccc2)cc1	-3.1%	-2.5%	3.0%	128.3*	8.8%	89.1*
CCC(=O)Nc1cccc(-c2cn3ccsc3n2)c1	-14.0%	0.5%	-4.1%	42.9	-6.8%	17.2
CN(Cc1ccccc1)S(=O)(=O)c1ccc(NC(=O)c2ccccc2C(=O)O)cc1	/	/	/	/	1.7%	/
CCC(C)NC(=O)N1c2ccccc2Sc2ccccc21 (configuration not stated)	-1.7%	3.5%	-9.3%	-1.7	-4.2%	1.6
CCOC(=O)c1cnc2ccc(OCC)cc2c1NCCCN1CCOCC1	4.9%	3.3%	-0.7%	14.7	?	17.6*
Cc1ccc(NC(=O)COCc2cc(-c3cccs3)on2)cc1Cl	/	/	/	/	-0.8%	/
Cc1ccc(C(=O)Nc2nnc(-c3ccc(C(C)(C)C)cc3)s2)cc1	-12.5%	-0.9%	6.4%	36.0*	-6.0%	25.0
O=C(Nn1cnc2ccccc2c1=O)c1ccc(Br)cc1	0.2%	2.4%	-2.2%	89.7*	-5.5%	40.8*
Cc1cccc(-n2c3nc(=O)n(C)c(=O)c-3cc3ccc(Cl)cc32)c1C	/	/	/	/	-1.8%	/
CCCCOc1ccc(C2CCC(C(C)=O)C(C)C2)cc1 (configuration not stated)	-5.4%	-1.0%	-9.0%	62.4*	0.6%	50.5*
Cc1cc(N/C(=N/S(=O)(=O)c2cc(F)ccc2F)c2ccccc2)n(-c2ccccc2)n1	-5.9%	-3.5%	-18.0%	16.2	-2.8%	14.7*
O=C(Cc1ccccc1)Nc1cccc(-c2nc3cccnc3s2)c1	/	/	/	/	4.2%	/
C=CCN(CC=C)C(=S)NC(=O)/C=C/c1ccc(C)cc1	?	2.2%	14.3%	9.3	-2.3%	4.5
Cc1ccc(NC2=NCC(=O)N2Cc2cccs2)cc1C	-0.1%	4.8%	7.8%	24.0	27.8%	28.8*
COc1ccc(OCc2cc(C(=O)N3CCOCC3)no2)c(Cl)c1	-1.9%	0.0%	-7.9%	90.9*	1.5%	43.5*
O=C1C(=O)N(c2ccccc2)C(c2ccccc2[N+](=O)[O-])/C1=C(\O)c1ccccc1 (configuration not stated)	-1.3%	-10.7%	-2.5%	23.6	-4.3%	22.9
Cc1cc(C(=O)COC(=O)c2nccnc2N)c(C)n1C	4.6%	-10.4%	/	103.5*	4.6%	41.7*
COc1ccc(-c2nc(CS(=O)CC(=O)NC3CCC(C)CC3)c(C)o2)cc1OC (configuration not stated)	-12.3%	-4.0%	-3.7%	60.5*	-1.2%	33.0*
CCCC(=O)c1ccc(N2CCCCC2)c(F)c1	-0.3%	-0.1%	-1.8%	94.2*	-4.2%	46.9*
O=C(CSc1ccc2nc(-c3ccccc3)cn2n1)Nc1ccccc1	/	/	/	/	-4.1%	/
COCCCNC(=S)Nc1cc2oc3ccccc3c2cc1OC	0.7%	-3.8%	-12.1%	17.1	-2.0%	10.7*
COc1cccc(C(=O)Nc2nnc(SCC(=O)NC3CCCC3)s2)c1	0.6%	-2.7%	2.3%	31.4	3.3%	7.4
Nc1nc(SCc2ccccc2)[nH]c(=O)c1-c1ccccc1	-1.6%	-1.4%	-5.1%	120.5*	3.5%	67.1*
SMILES	SARS PLP yeast	LmPK inh	NS1 function inh	Shiga inhibitor	TbPYK inhibitor	Cycloheximide cs
COc1ccccc1C(=O)Nc1cc2c(cc1N1CCOCC1)n(C)c(=O)n2C	/	/	/	/	-1.1%	/
NC/C=C\C(=O)O	/	/	-6.2%	/	/	/
COc1ccc(S(=O)(=O)N2CCN(C(=S)Nc3ccc(S(N)(=O)=O)cc3)CC2)cc1	-0.9%	-4.3%	-16.5%	-1.8	-15.4%	-3.0
CCOC(=O)c1cccc(Nc2nc(C)cc(C)n2)c1	-2.7%	-0.6%	-12.4%	13.2	-8.9%	13.8*
COc1ccc(C(=O)CSc2nnc3ccccn23)cc1OC	-3.5%	0.1%	/	45.4	-0.5%	22.3*
Fc1ccc(Cn2nnc(-c3ccc(Cl)cc3)n2)cc1	-3.8%	-3.7%	2.4%	55.8*	-10.8%	34.5*
O=C(N/N=C/c1ccc2ncccc2c1)c1ccco1	-14.2%	14.1µM*	/	-1.8	-18.9%	9.1
